Measurements published in PubChem BioAssay (NCATS).
A number with no mark means an inactive call. Records with an inconclusive call do not appear. A call without a number means that no potency is given here. Active and inactive are the calls of the source. The call rests on the fitted dose curve; in most records, active means well fitted curve in the direction sought with a large enough effect; inconclusive means small, poorly fitted or top-dose-only effect, or another doubt; inactive means no such curve, though single readings can be large; an effect the other way counts as inactive or inconclusive.

What was measured:
[1] = qHTS of Nrf2 Activators: LOPAC Validation (AID 624149); further: potency means the concentration at half of the fitted maximal effect
Method in brief: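 Cells (AREc32_Fluc) are plated at 1000 per well in OPTI-MEM containing 5% FBS and left overnight. Compounds are pinned in and incubated 24 hr at 37 deg C, and firefly luciferase is detected with Steady-Glo.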

[2] = HTS Assay for Allosteric Antagonists of the Human D2 Dopamine Receptor: Hit Validation in HTRF (AID 624455); further: potency means the concentration at half of the fitted maximal effect;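 further: stable D1 dopamine receptor cell line scored for blocking the D1 response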
Method in brief: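 Inhibition of the D1-mediated response is measured by HTRF in cells that stably express the D1 dopamine receptor. Compounds reaching this step are hits from calcium-flux antagonism testing at EC80 dopamine in inducible Hek293 Trex D2 cells.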

[3] = target: Arylsulfatase A (Homo sapiens) (UniProt P15289); test: qHTS screen for enhancers of Arylsulfatase A (ASA1): LOPAC Validation Assay (AID 720538); further: potency means the concentration at half of the fitted maximal effect
Method in brief: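 SV40-transformed fibroblasts from an MLD patient (ASA-I179S) were treated with compound for 48 h at 37 C. They were then lysed with 0.5 mM pNCS substrate (final) for 14 h at room temperature and stopped with NaOH; signal read by fluorescence (Ex 525/Em 598 nm), with increase denoting enhanced activity.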

[4] = qHTS for Activators of Parkin Expression: LOPAC Validation Assay (NLuc Reporter) (AID 720572; further: potency means the concentration at half of the fitted maximal effect)
Method in brief: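 Cells harboring the Parkin-promoter coincidence reporter were treated for 24 h at seven concentrations. NLuc output was measured sequentially after the FLuc channel and scaled between DMSO and positive control values.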

[5] = qHTS for Activators of Parkin Expression: LOPAC Validation Assay (FLuc Reporter) (AID 720573)
Method in brief: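 Neuronal cell line stably expressing FLuc/NLuc coincidence reporter under the Parkin promoter, 1,500 cells/well, dosed 24 h after seeding in 7-point series for 24 h at 37 C. FLuc luminescence read; normalized to DMSO and positive control (100%).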

[6] = target: T1, Hexokinase-4 (Homo sapiens) + Glucokinase regulatory protein (Homo sapiens) (UniProt P35557+Q14397); test: qHTS assay for inhibitors of recombinant human GCK-GKRP interaction: Diaphorase-coupled assay (AID 743205)
Method in brief: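 Compounds pre-incubated 20 min with substrate, then 10 nM GST-GCK with 10 nM FLAG-GKRP added. GCK activity coupled via G6PDH and diaphorase to resorufin (5 mM glucose, 0.4 mM ATP, 0.15 mM NADP+, pH 7.6), read kinetically over 30 minutes at Ex 525/Em 590 nm.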

[7] = target: T1, Hexokinase-4 (Homo sapiens) + Glucokinase regulatory protein (Homo sapiens); test: qHTS assay for inhibitors of recombinant human GCK-GKRP interaction: ADP-Glo assay (AID 743206)
Method in brief: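 Pin-transferred compounds meet a 15 nM GST-GCK/15 nM FLAG-GKRP/2 uM S6P mix (dispense concentrations). ATP is then added to 0.4 mM final with 5 mM glucose, and the reaction runs 60 min at room temperature. ADP is quantified luminescently.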

[8] = qHTS for compounds that reverse cellular toxicity of Amyloid beta (A-beta) peptide in yeast: LOPAC Validation Assay (AID 720559)
Method in brief: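 Yeast expressing toxic A-beta grown with pinned compounds at 30 C for 48 hr. Growth measured as absorbance at 600 nm; data normalized to DMSO and to an equimolar FeCl3/clioquinol mixture as positive control.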

T1 sequence (P35557 whole entry, looked up): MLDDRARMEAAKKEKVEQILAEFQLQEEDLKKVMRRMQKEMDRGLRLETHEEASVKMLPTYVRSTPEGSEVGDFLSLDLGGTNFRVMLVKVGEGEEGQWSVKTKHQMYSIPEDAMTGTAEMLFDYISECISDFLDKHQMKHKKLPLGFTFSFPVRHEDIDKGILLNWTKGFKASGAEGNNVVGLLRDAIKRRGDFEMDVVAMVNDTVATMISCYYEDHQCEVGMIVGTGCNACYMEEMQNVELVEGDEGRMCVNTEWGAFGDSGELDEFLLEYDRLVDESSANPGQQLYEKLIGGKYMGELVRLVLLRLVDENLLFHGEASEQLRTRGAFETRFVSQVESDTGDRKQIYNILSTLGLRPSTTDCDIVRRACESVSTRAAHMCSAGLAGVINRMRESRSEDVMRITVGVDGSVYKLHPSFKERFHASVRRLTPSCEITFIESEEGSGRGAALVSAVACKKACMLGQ
T1 sequence (Q14397 whole entry, looked up): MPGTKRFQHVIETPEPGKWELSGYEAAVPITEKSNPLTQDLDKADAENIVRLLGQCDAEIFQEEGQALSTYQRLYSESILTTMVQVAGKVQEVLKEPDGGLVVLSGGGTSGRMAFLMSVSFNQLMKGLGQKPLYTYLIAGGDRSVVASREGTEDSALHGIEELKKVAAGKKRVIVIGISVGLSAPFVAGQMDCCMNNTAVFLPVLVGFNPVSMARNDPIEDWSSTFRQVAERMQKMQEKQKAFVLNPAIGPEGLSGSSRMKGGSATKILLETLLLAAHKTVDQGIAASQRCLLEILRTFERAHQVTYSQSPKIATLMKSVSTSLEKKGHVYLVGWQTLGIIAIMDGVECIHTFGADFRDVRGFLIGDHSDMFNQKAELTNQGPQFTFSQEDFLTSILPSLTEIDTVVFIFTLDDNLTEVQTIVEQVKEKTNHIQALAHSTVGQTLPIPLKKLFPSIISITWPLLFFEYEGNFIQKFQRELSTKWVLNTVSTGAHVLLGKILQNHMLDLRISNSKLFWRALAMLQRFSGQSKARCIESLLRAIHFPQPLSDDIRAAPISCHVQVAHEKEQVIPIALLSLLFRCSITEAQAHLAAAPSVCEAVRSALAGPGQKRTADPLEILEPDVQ
Sequence of Arylsulfatase A (Homo sapiens) (P15289 whole entry, looked up): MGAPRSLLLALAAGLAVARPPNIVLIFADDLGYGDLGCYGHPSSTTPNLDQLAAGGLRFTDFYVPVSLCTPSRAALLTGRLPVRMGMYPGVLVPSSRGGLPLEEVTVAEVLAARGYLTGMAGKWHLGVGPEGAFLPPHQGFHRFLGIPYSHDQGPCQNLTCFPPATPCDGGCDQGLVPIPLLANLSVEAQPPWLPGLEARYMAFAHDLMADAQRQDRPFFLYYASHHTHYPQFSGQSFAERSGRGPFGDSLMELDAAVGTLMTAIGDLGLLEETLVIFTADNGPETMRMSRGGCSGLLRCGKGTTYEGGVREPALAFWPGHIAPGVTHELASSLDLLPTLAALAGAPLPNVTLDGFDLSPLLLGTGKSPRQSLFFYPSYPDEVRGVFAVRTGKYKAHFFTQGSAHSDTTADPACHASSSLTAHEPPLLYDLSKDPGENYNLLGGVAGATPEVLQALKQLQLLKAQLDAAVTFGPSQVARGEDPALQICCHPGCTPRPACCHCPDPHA

| Structure (SMILES) | Potency [1] | Potency [2] | Potency [3] | Potency [4] | outcome [5] | Potency [6] | outcome [7] | outcome [8] |
| --- | --- | --- | --- | --- | --- | --- | --- | --- |
| Cc1o[nH]c(=O)c1CC(N)C(=O)O (stereo not given) | inactive | inactive | inactive | inactive | inactive | inactive | inactive | – |
| COc1ccc2c(c1)/C(=C/c1cnc[nH]1)C(=O)N2 | inactive | inactive | inactive | 23100 nM (active) | inactive | inactive | inactive | – |
| CC(C)(C)c1cc(C=C(C#N)C#N)cc(C(C)(C)C)c1O | inactive | inactive | inactive | – | inactive | inactive | inactive | inactive |
| O=S1(=O)N(CCN2CC=C(c3c[nH]c4cc(F)ccc34)CC2)c2cccc3c2N1CCC3 | inactive | inactive | inactive | – | inactive | inactive | inactive | – |
| C=CCN1CCc2cccc3c2[C@H]1Cc1ccc(O)c(O)c1-3 | inactive | 51.7 nM (active) | – | – | inactive | inactive | inactive | inactive |
| c1ccc2cc(CC3=NCCN3)ccc2c1 | inactive | inactive | inactive | inactive | inactive | inactive | inactive | – |
| NCCc1c[nH]c2ccc(C(N)=O)cc12 | inactive | inactive | – | inactive | inactive | inactive | inactive | inactive |
| N[C@@H](Cn1ccc(=O)[nH]c1=O)C(=O)O | inactive | inactive | inactive | inactive | inactive | inactive | inactive | – |
| CCNC(=O)[C@H]1O[C@@H](n2cnc3c(N)ncnc32)[C@H](O)[C@@H]1O | inactive | inactive | – | – | inactive | inactive | inactive | inactive |
| O=C1CC[C@@]2(O)C3Cc4ccc(O)c5c4C2(CCN3CC2CC2)[C@H]1O5 (stereo not given in full) | inactive | inactive | 426 nM (active) | – | inactive | inactive | inactive | inactive |
| CC(N)Cc1c[nH]c2ccc(OCc3cccs3)cc12 (stereo not given) | inactive | inactive | – | inactive | inactive | inactive | inactive | – |
| C[C@H](Cc1ccc2c(c1)OC(C(=O)O)(C(=O)O)O2)NC[C@H](O)c1cccc(Cl)c1 | inactive | inactive | inactive | – | inactive | inactive | inactive | – |
| C[N+]1(C)CCc2cc3c(cc2[C@H]1[C@@H]1OC(=O)c2c1ccc1c2OCO1)OCO3 | inactive | inactive | inactive | – | inactive | inactive | inactive | inactive |
| CCN(CCCl)Cc1ccccc1Br | inactive | inactive | inactive | – | inactive | inactive | inactive | – |
| NC(N)=Nc1ccc2[nH]c3c(c2c1)C[C@@]1(O)[C@H]2Cc4ccc(O)c5c4[C@@]1(CCN2CC1CC1)[C@H]3O5 | 2910 nM (active) | inactive | inactive | inactive | inactive | inactive | inactive | – |
| C[N+]1(C)C2CCC1CC(OC(=O)c1c[nH]c3ccccc13)C2 (stereo not given) | inactive | inactive | – | inactive | inactive | inactive | inactive | inactive |
| CCS(=O)(=O)Nc1cccc(C(=C2CCCCC2)c2cnc[nH]2)c1 | inactive | inactive | inactive | – | inactive | inactive | inactive | – |
| N[C@@H](Cn1oc(=O)[nH]c1=O)C(=O)O | inactive | inactive | – | inactive | inactive | inactive | inactive | inactive |
| CC(Cc1ccc(OCC(=O)O)cc1)NCC(O)c1cccc(Cl)c1 (stereo not given) | inactive | inactive | inactive | – | inactive | inactive | inactive | – |
| C[C@]12Cc3cn4c(nc3C=C1CCC1C2CC[C@@]2(C)[C@H]1CC[C@@]2(O)C#N)nc1ccccc14 (stereo not given in full) | inactive | inactive | inactive | – | inactive | inactive | inactive | inactive |
| CN1C2CCC1CC(OC(c1ccccc1)c1ccccc1N)C2 (stereo not given) | inactive | inactive | inactive | inactive | inactive | inactive | inactive | – |
| NNC(=O)c1ccc(O)cc1 | inactive | inactive | inactive | – | inactive | inactive | inactive | inactive |
| CCCN(CCC)CCc1c[nH]c2ccc(C(N)=O)cc12 | inactive | inactive | inactive | – | inactive | inactive | inactive | – |
| O=[N+]([O-])c1cc(O)c(O)c([N+](=O)[O-])c1 | inactive | inactive | 19000 nM (active) | – | inactive | inactive | inactive | inactive |
| N#CCCN | inactive | inactive | – | inactive | inactive | inactive | inactive | – |
| CC(=O)c1c(O)c(C)c(O)c(Cc2c(O)c3c(c(C(=O)/C=C/c4ccccc4)c2O)OC(C)(C)C=C3)c1O | inactive | inactive | inactive | – | inactive | inactive | inactive | inactive |
| CP(=O)(O)C1=CCNCC1 | inactive | inactive | inactive | – | inactive | inactive | inactive | – |
| NC(Cc1ccc(N(CCCl)CCCl)cc1)C(=O)O (stereo not given) | inactive | inactive | inactive | inactive | inactive | inactive | inactive | – |
